# Data as given in PubChem BioAssay (NCATS).
# Results filed as inconclusive are left out. Entries that show only a call come without a potency. Calls of active or inactive are those of the source. Unless noted, calls come from the whole dose curve; as a rule, active = well fitted curve in the direction sought with a large enough effect; inconclusive = small, poorly fitted or top-dose-only effect, or another doubt; inactive = no such curve, though single readings can be large; an effect the other way counts as inactive or inconclusive.
# Assays:
# [1] = Cell Viability - LYMP1-002 - Assay at 16 hr (AID 948); note: potency is the fitted concentration of half-maximal effect
# Procedure, shortened: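 LYMP1-002 human lymphoblastoid cells, 2500/well; 5 hr 37 C; cpd 16 hr 37 C; CellTiter-Glo 30 min RT; luminescence (ATP). Concentration-response, Hill-fit AC50. Pos ctrl tetraoctylammonium bromide.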
# [2] = MultiTox-Fluor Cytotoxicity Assay - LYMP1-002 - Live Cells (AID 955); note: potency is the fitted concentration of half-maximal effect
# Procedure, shortened: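 Human lymphoblastoid LYMP1-002 cells, 2500/well in complete medium, rested 5 hr at 37 C, then exposed to compounds for 16 hr at 37 C. Live-cell protease cleavage of GF-AFC read by fluorescence (Ex/Em 405/510) after 60 min at room temperature; AC50 from Hill fits.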
# [3] = MultiTox-Fluor Cytotoxicity Assay - LYMP1-003 - Dead Cells (AID 961); note: nearly all actives have a fitted effect of over 70% in size; note: potency is the fitted concentration of half-maximal effect
# Procedure, shortened: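 LYMP1-003 lymphoblastoid, 2500 cells/well, 5 hr settle then 16 hr cpd at 37 C; MultiTox-Fluor reagent 60 min RT; Ex/Em 485/520 dead-cell signal; norm. DMSO = 0%, 15 uM tetraoctylammonium bromide = 100%; Hill AC50.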
# [4] = MultiTox-Fluor Cytotoxicity Assay - LYMP1-003 - Live Cells (AID 962); note: potency is the fitted concentration of half-maximal effect
# Procedure, shortened: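 LYMP1-003 human lymphoblastoid cells (2500/well) in complete medium were preincubated 5 hr at 37 C, then exposed to compounds for 16 hr at 37 C. Live-cell protease cleavage of GF-AFC read by fluorescence (Ex/Em 405/510); AC50 from Hill fits.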
# [5] = Cell Viability - LYMP1-003 - Assay at 24 hr (AID 963); note: potency is the fitted concentration of half-maximal effect
# Procedure, shortened: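 Human lymphoblastoid LYMP1-003 cells (2500/well) were rested 5 hr at 37 C, then exposed to compounds in complete medium for 24 hr at 37 C. Cellular ATP was quantified by CellTiter-Glo luminescence, and AC50 values came from Hill fits of concentration-response data.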
# [6] = Cell Viability - LYMP2-003 (AID 965);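 note: cells exposed to compounds for 24 h before reading; nearly all actives have a fitted effect of over 50% in size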; note: potency is the fitted concentration of half-maximal effect
# Procedure, shortened: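 CellTiter-Glo luminescence (cellular ATP) after 24 h compound exposure at 37 C in complete medium; 2500 cells/well, 5 h settling beforehand. Concentration-response fitted to standard Hill equation for AC50. Tetraoctylammonium bromide served as positive control.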
# [7] = MultiTox-Fluor Cytotoxicity Assay - LYMP1-002 - Dead Cells (AID 960); note: nearly all actives have a fitted effect of over 60% in size
# Procedure, shortened: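 Human lymphoblastoid cells (LYMP1-002), 2500/well in complete medium, were exposed to compounds for 16 hr at 37 C. Dead-cell protease activity was read as bis-AAF-R110 fluorescence (Ex/Em 485/520), normalized to DMSO and 15 uM tetraoctylammonium bromide; AC50 from Hill fits.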
# [8] = biological target: Pyruvate kinase PKM (Homo sapiens) (UniProt P14618); assay: qHTS Assay for Activators of Human Muscle Pyruvate Kinase (AID 954; active = well fitted curve in the direction sought with a large enough effect, not every such curve was filed as active)
# Sequence of Pyruvate kinase PKM (Homo sapiens) (P14618 whole entry, looked up): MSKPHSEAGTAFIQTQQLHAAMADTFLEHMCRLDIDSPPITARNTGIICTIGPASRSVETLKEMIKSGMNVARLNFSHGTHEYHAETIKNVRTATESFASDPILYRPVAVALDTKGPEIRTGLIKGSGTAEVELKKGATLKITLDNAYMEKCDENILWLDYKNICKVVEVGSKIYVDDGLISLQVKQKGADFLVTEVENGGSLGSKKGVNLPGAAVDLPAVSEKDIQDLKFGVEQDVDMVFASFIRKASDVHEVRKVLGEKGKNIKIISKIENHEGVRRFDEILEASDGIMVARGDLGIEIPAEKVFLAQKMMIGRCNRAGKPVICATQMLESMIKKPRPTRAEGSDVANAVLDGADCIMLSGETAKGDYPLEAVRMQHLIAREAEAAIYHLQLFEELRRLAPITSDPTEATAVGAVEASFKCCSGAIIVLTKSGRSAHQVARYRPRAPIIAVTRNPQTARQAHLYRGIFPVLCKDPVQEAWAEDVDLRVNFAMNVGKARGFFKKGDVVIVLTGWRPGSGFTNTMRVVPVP
# Procedure, shortened: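 Reaction: 0.1 nM purified PKM2 with 0.5 mM phosphoenolpyruvate and 0.1 mM ADP, room temperature, 1 h. Readout: luciferase-based ATP luminescence after stop reagent. Activators judged against a 0.3 nM enzyme column.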
smiles,measurement,setting,value
N=C1N=C(N)c2cc3ccccc3cc21,Potency,[1],39.8 µM (active)
same,Potency,[2],25.1 µM (active)
same,Potency,[3],39.8 µM (active)
same,Potency,[4],50.1 µM (active)
same,Potency,[5],50.1 µM (active)
same,Potency,[6],39.8 µM (active)
COc1cc(CNC(=O)CCCC/C=C/C(C)C)ccc1O,Potency,[1],inactive
same,Potency,[2],inactive
same,Potency,[3],inactive
same,Potency,[4],inactive
same,Potency,[5],inactive
same,Potency,[6],inactive
Nc1ccc(O)c(C(=O)O)c1,Potency,[1],inactive
same,Potency,[2],inactive
same,Potency,[7],inactive
same,Potency,[3],inactive
same,Potency,[4],inactive
same,Potency,[5],inactive
same,Potency,[6],inactive
C#C[C@]1(O)CC[C@H]2[C@@H]3CCc4cc(O)ccc4[C@H]3CC[C@@]21C,Potency,[1],inactive
same,Potency,[2],inactive
same,Potency,[4],inactive
same,Potency,[5],inactive
same,Potency,[6],inactive
CCCCCCCCCCCCCCCCCC(=O)O,Potency,[1],inactive
same,Potency,[2],inactive
same,Potency,[7],inactive
same,Potency,[3],inactive
same,Potency,[4],inactive
same,Potency,[5],inactive
same,Potency,[6],inactive
COc1cc2c(CCNC(C)=O)c[nH]c2cc1Cl,outcome,[8],inactive
O=S(=O)(c1cccc2c(I)cccc12)N1CCCNCC1,outcome,[8],inactive
C[N+]1(C)CCC(OC(=O)C(c2ccccc2)c2ccccc2)CC1,outcome,[8],inactive
N#C/C(=C\c1ccc(O)c(O)c1)C(=O)NCc1ccccc1,outcome,[8],inactive
O=C1C(SCCO)=C(SCCO)C(=O)c2ccccc21,outcome,[8],inactive
NC(=O)C(=O)O,outcome,[8],inactive
O=C(O)c1cc(=O)c2c(Cl)cc(Cl)cc2[nH]1,outcome,[8],inactive
COC(=O)c1c(C)[nH]c(C)c1C(=O)c1ccccc1Cc1ccccc1,outcome,[8],inactive
CC(=O)SCC[N+](C)(C)C,outcome,[8],inactive
O=c1[nH]c2cc([N+](=O)[O-])c([N+](=O)[O-])cc2[nH]c1=O,outcome,[8],inactive
NCCCS(=O)(=O)O,outcome,[8],inactive
Brc1c(Br)c(Br)c2n[nH]nc2c1Br,outcome,[8],inactive
N=C(N)SCCc1ccc(CCSC(=N)N)cc1,outcome,[8],inactive
COc1ccccc1CNCCCCCCNCCCCCCCCNCCCCCCNCc1ccccc1OC,outcome,[8],inactive
CC(C)NC[C@H](O)COc1cccc2[nH]ccc12,outcome,[8],inactive
COc1ccccc1N1CCN(CCCCNS(=O)(=O)c2cccc3c(N(C)C)cccc23)CC1,outcome,[8],inactive
O=C(c1cc(O)c(O)c([N+](=O)[O-])c1)c1ccccc1F,outcome,[8],inactive
O=C1NC(O)=NC1(c1ccccc1)c1ccccc1,outcome,[8],inactive
NCCCCC(=O)O,outcome,[8],inactive
C[C@@H](NC(=O)/C(C#N)=C/c1ccc(O)c(O)c1)c1ccccc1,outcome,[8],inactive
CN1[C@@H]2CC[C@H]1CC(OC(c1ccccc1)c1ccccc1)C2 (stereo not given in full),outcome,[8],inactive
N#C/C(=C\c1ccc(O)c(O)c1)C(=O)NCCCc1ccccc1,outcome,[8],inactive
C[N+](C)(CCCCCC[N+](C)(C)CCCN1C(=O)c2cccc3cccc(c23)C1=O)CCCN1C(=O)c2cccc3cccc(c23)C1=O,outcome,[8],inactive
NC[C@@H]1O[C@H](C23CC4CC(CC(C4)C2)C3)Cc2c1ccc(O)c2O,outcome,[8],inactive
O=C(O)[C@@H]1C[C@@H](C(=O)O)N1,outcome,[8],inactive
O=C(O)c1cc([N+](=O)[O-])ccc1NCCCc1ccccc1,outcome,[8],inactive
Fc1ccc(C(OCCCc2cnc[nH]2)c2ccc(F)cc2)cc1,outcome,[8],inactive
O=c1[nH]c2cc(Cl)c(Cl)cc2[nH]c1=O,outcome,[8],inactive
O=Nc1ccc2oc(=O)ccc2c1,outcome,[8],inactive
C=C[C@H]1CN2CC[C@@H]1C[C@@H]2[C@@H](O)c1ccnc2ccc(OC)cc12,outcome,[8],inactive
c1ccc(-c2ccccn2)nc1,outcome,[8],inactive
CN(C)c1nc(N)c(C(=O)N=C(N)N)nc1Cl,outcome,[8],inactive
CCN1/C(=C/C(C)=O)Sc2ccc(OC)cc21,outcome,[8],inactive
NCCCCCCCCCCN,outcome,[8],inactive
Oc1ccccc1O,Potency,[2],inactive
same,Potency,[6],inactive
c1cnc2c(c1)ccc1cccnc12,Potency,[2],inactive
same,Potency,[7],inactive
same,Potency,[3],inactive
